Experimental data taken from PubChem BioAssay AID504832 (National Center for Advancing Translational Sciences (NCATS), 2011).
Among all 310,000 compounds or so, about 18,000 (5.8%) were called active. Roughly 22% stayed inconclusive and do not appear here. The entries come from a sample that favours actives as a whole. A call without a number means that no potency is given here. Unmarked numbers belong to inactive results. Calls follow the shape of the dose curve; as a rule, active = well fitted inhibition curve with a large enough effect; inconclusive = small, poorly fitted or top-dose-only effect, or another doubt; inactive = no such curve, though single readings can be large or run the other way.

Experiment: Primary qHTS for delayed death inhibitors of the malarial parasite plastid, 48 hour incubation
Conditions: P. falciparum luciferase growth in erythrocytes; series mostly up to 28.7 µM
In short: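 Erythrocytes infected with P. falciparum carrying an integrated firefly luciferase reporter (2% hematocrit, 0.1% parasitemia final) were exposed to compounds in RPMI 1640 with 0.5% Albumax at 37 C, 5% CO2. Growth inhibition was scored as reduced luminescence.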
Potency is read from the fitted curve at half-maximal effect.

SMILES | Potency | activity change, negative = inhibition
CCOC(=O)C1CCN(Cc2nnc(-c3cccc(Br)c3)o2)CC1 | inactive | 
O=C1Nc2cc(C(=O)N3CCN(c4ccc(F)cc4)CC3)ccc2NC1CSCc1cccc(F)c1 (stereo unspecified) | inactive | 
CCC(C(=O)OCCN(CC)CC)c1ccccc1 (stereo unspecified) | inactive | 
CCOC(=O)c1c(S(=O)(=O)Nc2cccc(Cl)c2)c(C)n(C)c1C | inactive | 
O=C(N/N=C/c1ccc(OC(=O)c2ccccc2Cl)cc1)c1ccc(O)cc1 | inactive | 
CCN(CC)CCCN=Cc1c(O)n(-c2ccc(C)cc2)c(=O)c2ccccc12 | inactive | 
O=S1(=O)CCO[C@H]2Cc3ccccc3[C@H]2N1Cc1ccccc1 | inactive | 
CC(=O)c1cccc(NC(=O)C2CCN(C(=O)c3ccccc3Cl)CC2)c1 | inactive | 
COc1ccc(OCC(=O)OCC(=O)Nc2ccc(S(=O)(=O)N3CCCCC3)cc2)cc1 | inactive | 
CN(C)CCNc1ccc(-c2n[nH]c(=O)c3ccccc23)cc1[N+](=O)[O-] | inactive | 
COc1ccc(C(CNC(=O)c2ccc(NS(=O)(=O)c3ccc(F)c(C)c3)cc2)N(C)C)cc1 (stereo unspecified) | 14.7 µM (active) | 
COc1ccc(C2NC(=O)N(C)C(C)=C2[N+](=O)[O-])cc1 (stereo unspecified) | inactive | 
COc1ccc(C2(CNC(=O)Cc3ccc(OC)c(OC)c3)CCCC2)cc1 | inactive | 
C[n+]1ccc(/C=C/c2c[nH]c3ccccc23)cc1 | 0.738 µM (active) | 
Cc1cc(NC(=O)COC(=O)c2ccc(F)c(S(=O)(=O)N3CCOCC3)c2)no1 | inactive | 
Clc1ccc(C(Cn2ccnc2)OCc2ccsc2Cl)c(Cl)c1 (stereo unspecified) | 4.26 µM (active) | 
O=C(NCc1cccnc1)c1cn(-c2ccccc2)nc1-c1cccs1 | inactive | 
Cc1nn(Cc2ccccc2)c(C)c1C(=O)NCCCN1CCCC1=O | inactive | 
CN(CC(=O)Nc1ccc(OC(F)(F)F)cc1)C(=O)C1CCC1 | inactive | 
C#CC(CCN1CCCCC1)(OC)c1ccccc1 (stereo unspecified) | inactive | 
CCn1c(CC(=O)Nc2ccccc2C)nnc1SCC(=O)NC1=NCCS1 | inactive | 
CCCNC(=S)N1CCC(NC(=O)c2ccc(OC)cc2)CC1 | inactive | 
Nc1cccc(-c2cc(-c3ccccc3)nc(-c3cccc(N)c3)n2)c1 | 10.4 µM (active) | 
NC(=O)c1oc2ccccc2c1NC(=O)Cc1ccccc1 | inactive | 
O=C(NCc1ccc(Cl)cc1)C1CCN(S(=O)(=O)c2cccs2)CC1 | inactive | 
Cc1ccc(CSCC2Nc3ccc(C(=O)N4CCN(c5ccc(F)cc5)CC4)cc3NC2=O)cc1 (stereo unspecified) | inactive | 

SMILES | Potency | activity change, negative = inhibition
COc1ccc(-c2cn(-c3ccc(C)cc3)c(=O)n2CC(=O)Nc2ccc(OC)c(OC)c2)cc1 | 14.7 µM (active) | 
CC(Sc1nnc(C2CC2)n1C1CC1)C(=O)Nc1ccc(C(N)=O)cc1 (stereo unspecified) | inactive | 
O=C(NCc1ccco1)C(c1ccncc1)N(C(=O)Cn1nnc2ccccc21)c1ccccc1 (stereo unspecified) | inactive | 
CC(=O)c1sc(NC(=O)CCCOc2ccccc2C)nc1C | inactive | 
Cc1ccc(NC(=O)CSc2sc3c(O)cc(=O)[nH]c3c2C#N)cc1C | inactive | 
CC1(C)CC(=O)C(C2=NC(C)(C)Cc3ccccc32)=C(O)C1 | inactive | 
CCOc1ccccc1N1CCN(C(=O)c2ccc3[nH]c(C)c(C)c3c2)CC1 | inactive | 
O=C(N/C(=C\c1ccc([N+](=O)[O-])cc1)C(=O)N1CCCCC1)c1ccco1 | inactive | 
NS(=O)(=O)c1cccc(NC(=O)CN2CCCc3ccccc32)c1 | inactive | 
CC(Sc1nnc(CNC(=O)c2ccccc2F)n1C)C(=O)Nc1nccs1 (stereo unspecified) | inactive | 
COC(=O)[C@H](Cc1ccccc1)NC(=O)Nc1ccc(OC)cc1 | inactive | 
O=C(c1ccccc1)N1N=C(c2ccccc2O)CC1c1ccc(Br)cc1 (stereo unspecified) | 3.7 µM (active) | 
O=C(NCCS(=O)(=O)c1ccc(Br)cc1)c1ccccc1Cl | inactive | 
COc1cc(NC(=O)NCC2CCN(Cc3ccc(C)cc3)CC2)cc(OC)c1OC | inactive | 
CCc1ccccc1NC(=O)NCCN1CCCCC1 | inactive | 
Cc1cc(C)cc(OCC(=O)Nc2ccc(N3CCOCC3)cc2N2CCOCC2)c1 | 11.7 µM (active) | 
C=CCn1cc(C(=O)NCc2ccc(Cl)cc2)c(=O)c2cc(S(=O)(=O)N(CC)CC)ccc21 | 11.7 µM (active) | 
O=C(COC(=O)c1ccc(F)cc1)Nc1nc2ccc([N+](=O)[O-])cc2s1 | inactive | 
Cn1c(-c2ccco2)nc2cc3ccccc3cc21 | inactive | 
CCOc1ncccc1C(=O)OCC(=O)c1c[nH]c2ccccc12 | 13.1 µM (active) | 
CC(C)CN(C(=O)c1ccc2c(c1)OCO2)C1CCS(=O)(=O)C1 (stereo unspecified) | inactive | 
COc1cc(CN2CCCC(C(=O)c3ccc(SC)cc3)C2)cc(Cl)c1O (stereo unspecified) | 11.7 µM (active) | 
O=C(Nc1ccccc1N1CCCC1)c1ccc2ccccc2c1 | inactive | 
COc1ccc(OC)c(NC(=O)c2ccc3c(c2)CCN3S(C)(=O)=O)c1 | inactive | 
Cc1csc2nc(COC(=O)c3cccc(N(C)C)c3)cc(=O)n12 | inactive | 
O=C(Nc1ccccc1N1CCCCC1)c1cccc(F)c1 | inactive | 

SMILES | Potency | activity change, negative = inhibition
Cc1ccccc1C(=O)N1CCC(C(=O)Nc2ccc(S(=O)(=O)N(C)C(C)C)cc2)CC1 | 9.28 µM (active) | 
Cc1nnc(SCC(=O)N/N=C/c2cn(-c3ccccc3)nc2-c2ccc(F)cc2)n1-c1ccccc1 | inactive | 
CC(=O)Nc1cccc(NC(=O)c2ccc3c(c2)CCN3S(C)(=O)=O)c1 | inactive | 
Cc1c(Cl)cccc1NC(=S)NCc1ccc2c(c1)OCO2 | inactive | 
CCC(C)Sc1nc2c(c(=O)[nH]c(=O)n2C)n1CC(O)COc1cccc2ccccc12 (stereo unspecified) | 10.4 µM (active) | 
Cn1cnc2c1c(=O)n(Cc1ccccc1C#N)c(=O)n2C | inactive | 
CCc1ccc(NC(=O)CS(=O)CC(=O)N2CCN(c3ccccc3F)CC2)cc1 (stereo unspecified) | inactive | 
Cc1ccc(N(Cc2ccc(C(=O)Nc3ccccc3C(=O)NCc3ccco3)cc2)S(C)(=O)=O)cc1C | 3.7 µM (active) | 
COc1ccccc1C(c1nnnn1C(C)(C)C)N1CCN(Cc2ccccc2)CC1 (stereo unspecified) | 13.1 µM (active) | 
CNC(=O)c1ccsc1NC(=O)c1ccc(S(=O)(=O)N2CCOCC2)cc1 | inactive | 
Cc1cc(C)cc(C(=O)NCCN2CCOCC2)c1 | inactive | 
CC(=O)N1CCc2c(sc(NC(=O)CCS(=O)(=O)c3ccccc3)c2C#N)C1 | inactive | 
COc1ccc(CCC(C)N2CCc3ccccc3C2)cc1 (stereo unspecified) | inactive | 
O=C(O)c1cc([N+](=O)[O-])c(Nc2cccc3ccccc23)c([N+](=O)[O-])c1 | inactive | 
O=C(NCCc1ccccc1Cl)C1CCC(=O)N(CCCc2ccccc2)C1 (stereo unspecified) | inactive | 
CC(C)Cn1c(=O)c2ccccc2n2c(CCC(=O)NCc3ccccn3)nnc12 | inactive | 
COc1ccc(CCN(C)C(=O)C23CC4CC(CC(Cl)(C4)C2)C3)cc1OC | inactive | 
COc1ccc(/C=C2\SC(=S)N(CCC(=O)Nc3cccc(C(=O)O)c3)C2=O)cc1OC | inactive | 
C/C(=N\NC(=O)c1ccccc1F)c1ccccn1 | inactive | 
CC(C)(C)C(=O)CSc1ccc(S(=O)(=O)N2CCCC2)cn1 | inactive | 
CN1CCN(C(c2cc3cc4c(cc3[nH]c2=O)OCCO4)c2nnnn2C2CCCC2)CC1 (stereo unspecified) | inactive | 
CCOc1cc(C(C(=O)NCC2CCCO2)N(C(=O)Cn2nnc3ccccc32)c2cccc(OC)c2)ccc1O (stereo unspecified) | inactive | 
CCCCCN(C(=O)CCC(=O)OCC(=O)NCc1ccc(OC)cc1)c1c(N)n(CCCC)c(=O)[nH]c1=O | inactive | 
C[N+](C)(CCCCCC[N+](C)(C)CCCN1C(=O)c2cccc3cccc(c23)C1=O)CCCN1C(=O)c2cccc3cccc(c23)C1=O | 0.329 µM (active) | 
O=C(CSc1nnc2scc(-c3ccc(F)cc3)n12)NCc1ccco1 | inactive | 
O=C(NCC(=O)N1CCN(c2ncc(C(F)(F)F)cc2Cl)CC1)c1ccc(Br)o1 | inactive | 

SMILES | Potency | activity change, negative = inhibition
Cc1ccc(-c2nc(-c3ccncc3)no2)c(C)c1 | inactive | 
COc1ccc(C(=O)OCC(=O)c2ccc(C)c(S(=O)(=O)N3CCOCC3)c2)cc1OC | inactive | 
O=C(CCN1C(=O)[C@@H]2Cc3ccccc3CN2C1=O)NCCc1ccccc1 | inactive | 
CCCNC(=O)CCc1c(C)nc2c(c(C)nn2-c2ccccc2)c1C | inactive | 
Cc1ccc2nc(-c3cccc(Br)c3)cc(C(=O)Nn3cnnc3)c2c1 | inactive | 
COc1ccc(C)cc1NC(=O)NCc1ccccn1 |  | -13% [at 5.75 µM]
CC(=O)c1c(C)oc2ccc(NS(=O)(=O)c3ccccc3)cc12 | inactive | 
CC1=C(C/C=C(\C)CCCC(C)CCCC(C)CCCC(C)C)C(=O)c2ccccc2C1=O (stereo unspecified) | 10.7 µM (active) | 
O=C(Cc1cccs1)Nc1ccc([N+](=O)[O-])cc1 | inactive | 
COc1cccc(NC(=O)N2CCC(NC(=O)C(Cc3cccc(C)c3)NC(C)=O)CC2)c1 (stereo unspecified) | inactive | 
CS(=O)(=O)N(Cc1ccc(Cl)cc1)c1ccc(C(=O)NCCSCc2ccco2)cc1 | inactive | 
CC(=O)Nc1ccc(NC(=O)[C@@H](NC(=O)c2cccc(C)c2)C(C)C)cc1 | inactive | 
O=C(CSc1nc2nccnc2c(=O)n1Cc1cccs1)Nc1ccccc1F | 10.4 µM (active) | 
COc1ccc(NCCc2ccccn2)cc1 | inactive | 
Clc1ccc(C[n+]2cc(-c3ccccc3)n3c2CCC3)cc1 | 1.04 µM (active) | 
Cc1cc(C)c2[nH]c(=O)c(CN(Cc3ccccc3)C(=S)NCCCN(C)C)cc2c1 | 13.1 µM (active) | 
O=C(Nc1cccc(S(=O)(=O)NC2=NCCC2)c1)C1CCCCC1 | inactive | 
Cc1nn(-c2ccccc2)c(C)c1NC(=O)COC(=O)Cc1ccccc1 | inactive | 
COc1ccccc1C(=O)Nc1cccc(C(=O)N2CCOCC2)c1 | inactive | 
COCCN(CCOC)C(=S)Nc1ccccc1Cl | inactive | 
CC(OC(=O)CNC(=O)c1ccc(Cl)c([N+](=O)[O-])c1)C(=O)NCc1ccco1 (stereo unspecified) | inactive | 
CC(C)C(=O)Nc1c2c(nn1-c1ccccc1)CSC2 | inactive | 
CCOC(=O)c1sc2nc(CSc3ccccc3)[nH]c(=O)c2c1C | inactive | 
